A short description of test [1]: anti-His antibody binders, primary screen, artefact control for SMM control protein annotation, biochemical, small-molecule microarray, 635 nm fluorescence (AID 1128).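 Note: score merges feature fluorescence with signal-to-noise for each printed compound spot.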 The following applies: anti-His Alexa647 antibody binding, higher = more signal.
Test [2] concerns Human papillomavirus type 1a E7 protein (residues 1-88). Kind of test: HPV1a E7 small-molecule binders, primary screen, biochemical, small-molecule microarray, residues 1-88, 635 nm (AID 1129). The following applies: small-molecule microarray binding, fluorescence 635 nm; higher = more signal.
The target in test [3] is Focal adhesion kinase 1 (Homo sapiens) (UniProt Q05397). Nature of the test: small-molecule microarray binders of FAK, primary screen, biochemical, 635/667 nm fluorescence, BSA, DTT (AID 1130).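 Note: composite of spot emission at 667 nm and signal to noise over triplicate slides.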 The following applies: PTK2 binding, 635 nm fluorescence, higher = more signal.
Test [4] deals with Fibrinogen (Alexa647-labelled). Kind of test: fibrinogen binders on compound microarrays, profiling panel, artefact control for SMM control-protein annotation, biochemical, small-molecule microarray, 635/667 nm fluorescence (AID 1131).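 Note: z-score merges 667 nm fluorescence with per-spot signal-to-noise over triplicate slides.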 The following applies: fibrinogen-A647 binding fluorescence, higher = more signal.
Test [5] concerns the target Follistatin (Homo sapiens) (UniProt P19883). Nature of the test: follistatin binders on small-molecule microarrays, primary screen, biochemical, small-molecule microarray, 635/667 nm fluorescence (AID 1132). The following applies: FST binding, 635 nm fluorescence, higher = more signal.
In test [6] the target is Fibroblast growth factor 2 (Homo sapiens) (UniProt P09038). Nature of the test: FGF2 binders on small-molecule microarrays, primary screen, biochemical, small-molecule microarray, 635/667 nm fluorescence (AID 1133). The following applies: small-molecule microarray binding, FGF2, fluorescence 635/667; higher = more signal.
A short description of test [7]: mitochondrial membrane potential change in A549 cells, profiling panel, cell-based, JC-1 fluorescence, basal, 24 h, 100 nL (AID 1138).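 Note: A549 lung adenocarcinoma cells under basal conditions with no added stimulus; test concentration not given here.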 The following applies: higher = more signal.
The next test concerns Lefty1. Nature of the test: Lefty1 binders on small-molecule microarrays, primary screen, biochemical, small-molecule microarray, 635/667 nm fluorescence (AID 1139). The following applies: small-molecule microarray binding, fluorescence 635/667; higher = more signal.
In test [8] the test system is wheat germ agglutinin (Triticum aestivum), Alexa647-labelled. Kind of test: wheat germ agglutinin binders on compound microarrays, profiling panel, artefact control for SMM control-protein annotation, biochemical, small-molecule microarray, 635/667 nm fluorescence (AID 1140).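 Note: score merges 667 nm feature emission with signal to noise over triplicate slides.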 The following applies: WGA-A647 binding, 635 nm fluorescence, higher = more signal.
Test [9] addresses Luciferin 4-monooxygenase (Photinus pyralis) (UniProt P08659). Kind of test: firefly luciferase enzyme inhibitors, primary screen, biochemical, luminescence, purified enzyme, 2006 set (AID 1141).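 Note: cell-free assay with purified firefly luciferase at 100 ng per well in PBS; test concentration not given here.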 The following applies: SteadyGlo luminescence, 30 min, higher = more signal, called active from +8 up or from −8 down.
Test [10] has as its system Wnt5a (protein binding on small-molecule microarray). Nature of the test: Wnt5a binders on small-molecule microarray, primary screen, biophysical, 635/667 nm fluorescence (AID 1142).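 Note: fluorescence read at 667 nm with signal to noise per printed feature.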 The following applies: 635 nm fluorescence, higher = more signal.
Test [11] in a line: cell viability in Huh7 cells, primary screen, cytotoxicity control for HCV replication inhibitor project, CellTiter-Glo luminescence, basal, 48 h (AID 1143).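 Note: Huh7 hepatoma cells carrying a hepatitis C replication reporter with no stimulus; test concentration not given here.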 The following applies: Huh7 HCV replicon, higher = more signal, called active from +8 up or from −8 down.
The nature of test [12]: P. aeruginosa biofilm formation inhibitors, primary screen, PAO1 strain, BacTiter-Glo luminescence, LB-PBS (AID 1144). The following applies: 12 h, higher = more signal.
Test [13] can be described thus: CREB reporter modulators without forskolin, primary screen, cell-based, PC12, CRE-LacZ reporter, unstimulated (AID 1145). The following applies: no forskolin, luminescence, 4.5 h, higher = more signal, called active from +8 up or from −8 down.
Test [14] is described as follows: CREB reporter modulators under forskolin, primary screen, cell-based, PC12, CRE-LacZ reporter, forskolin-stimulated (AID 1146).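 Note: PC12 cells with 6xCRE LacZ reporter stimulated by forskolin 10 µM; beta-galactosidase reporter signal reflecting CREB driven transcription.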 The following applies: luminescence, 4.5 h, higher = more signal, called active from +8 up or from −8 down.
Test [15] deals with Streptavidin (Streptomyces avidinii) (UniProt P22629). Kind of test: streptavidin binders on small-molecule microarray, primary screen, artefact control for SMM compound annotation, biophysical, 635/667 nm fluorescence (AID 1147).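 Note: signal reflects streptavidin binding to arrayed compounds as a control protein.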 The following applies: streptavidin binding, higher = more signal.
Test [16] in a line: small-molecule binders of probe aInhba, primary screen, biochemical, small-molecule microarray, 635/667 nm fluorescence (AID 1148).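 Note: score merges 667nm spot fluorescence with signal-to-noise for antibody binding to printed compounds.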 The following applies: higher = more signal.
Test [17] addresses Torsin-1A (Homo sapiens) (UniProt O14656). Kind of test: torsin A binders from cell lysate, primary screen, small-molecule microarray, wild-type, 635/667 nm (AID 1149). The following applies: COS7 hTOR1A-WT lysate, 635 nm fluorescence, higher = more signal.
Test [18] has the same target. Nature of the test: small-molecule binders of mutant TOR1A in lysate, primary screen, cell lysate, small-molecule microarray, COS7 lysate, 635/667 nm fluorescence (AID 1150).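 Note: score pools 667 nm emission and signal to noise measuring lysate protein binding.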 The following applies: COS7 hTOR1A mutant lysate, 635 nm fluorescence, higher = more signal.
Test [19] deals with Sonic hedgehog protein (Shh). Nature of the test: small-molecule binders of Shh protein, primary screen, biochemical, small-molecule microarray, 635/667 nm fluorescence (AID 1151).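 Note: Shh protein binding to compounds spotted on small-molecule microarray slides; score combines spot fluorescence intensity with signal-to-noise across triplicate slides.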 The following applies: small-molecule microarray binding, 635 nm fluorescence; higher = more signal.

Molecules are shown by their SMILES. Activity calls are given as the source filed them. Unless noted, the rule behind the calls is not given here.

Sequence of Streptavidin (Streptomyces avidinii) (P22629 whole entry, looked up): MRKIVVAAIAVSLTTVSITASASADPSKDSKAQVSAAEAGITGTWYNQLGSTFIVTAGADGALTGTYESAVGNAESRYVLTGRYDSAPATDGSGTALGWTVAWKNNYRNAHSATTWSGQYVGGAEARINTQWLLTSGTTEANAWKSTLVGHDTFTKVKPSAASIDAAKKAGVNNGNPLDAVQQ
Sequence of Focal adhesion kinase 1 (Homo sapiens) (Q05397 whole entry, looked up): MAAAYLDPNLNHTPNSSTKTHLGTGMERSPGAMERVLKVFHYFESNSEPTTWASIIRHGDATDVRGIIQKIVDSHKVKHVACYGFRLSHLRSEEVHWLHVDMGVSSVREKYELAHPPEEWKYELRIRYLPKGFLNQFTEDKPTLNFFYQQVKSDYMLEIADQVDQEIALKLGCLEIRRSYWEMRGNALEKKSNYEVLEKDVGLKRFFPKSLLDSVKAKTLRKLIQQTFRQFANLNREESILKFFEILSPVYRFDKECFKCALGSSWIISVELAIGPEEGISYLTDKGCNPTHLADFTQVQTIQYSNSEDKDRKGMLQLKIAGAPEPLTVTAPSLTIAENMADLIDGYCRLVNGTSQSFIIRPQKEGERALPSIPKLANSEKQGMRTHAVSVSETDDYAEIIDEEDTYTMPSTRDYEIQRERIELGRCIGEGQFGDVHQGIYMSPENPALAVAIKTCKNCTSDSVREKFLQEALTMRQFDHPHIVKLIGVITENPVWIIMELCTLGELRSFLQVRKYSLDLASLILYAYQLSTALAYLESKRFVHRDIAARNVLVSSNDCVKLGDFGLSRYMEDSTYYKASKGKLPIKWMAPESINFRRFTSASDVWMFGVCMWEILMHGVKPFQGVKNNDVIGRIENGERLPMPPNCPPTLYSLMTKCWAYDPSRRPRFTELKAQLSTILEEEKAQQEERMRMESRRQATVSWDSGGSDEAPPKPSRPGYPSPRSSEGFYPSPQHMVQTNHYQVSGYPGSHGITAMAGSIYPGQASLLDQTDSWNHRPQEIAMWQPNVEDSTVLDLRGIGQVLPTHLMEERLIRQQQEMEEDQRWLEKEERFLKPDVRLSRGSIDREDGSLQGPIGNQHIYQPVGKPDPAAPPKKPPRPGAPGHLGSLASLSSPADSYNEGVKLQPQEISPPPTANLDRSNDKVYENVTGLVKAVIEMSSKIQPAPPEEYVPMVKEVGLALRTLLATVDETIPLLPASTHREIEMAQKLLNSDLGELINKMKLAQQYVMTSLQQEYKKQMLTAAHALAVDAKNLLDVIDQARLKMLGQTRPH
Sequence of Follistatin (Homo sapiens) (P19883 whole entry, looked up): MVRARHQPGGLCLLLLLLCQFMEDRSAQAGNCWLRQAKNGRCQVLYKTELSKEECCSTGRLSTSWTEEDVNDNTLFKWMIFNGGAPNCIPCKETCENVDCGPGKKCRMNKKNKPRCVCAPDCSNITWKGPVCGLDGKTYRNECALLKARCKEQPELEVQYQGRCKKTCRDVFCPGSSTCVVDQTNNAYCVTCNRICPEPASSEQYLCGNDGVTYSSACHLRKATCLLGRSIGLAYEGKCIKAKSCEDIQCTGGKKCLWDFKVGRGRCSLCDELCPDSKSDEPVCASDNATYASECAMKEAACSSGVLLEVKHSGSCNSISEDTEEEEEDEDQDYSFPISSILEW
Sequence of Torsin-1A (Homo sapiens) (O14656 whole entry, looked up): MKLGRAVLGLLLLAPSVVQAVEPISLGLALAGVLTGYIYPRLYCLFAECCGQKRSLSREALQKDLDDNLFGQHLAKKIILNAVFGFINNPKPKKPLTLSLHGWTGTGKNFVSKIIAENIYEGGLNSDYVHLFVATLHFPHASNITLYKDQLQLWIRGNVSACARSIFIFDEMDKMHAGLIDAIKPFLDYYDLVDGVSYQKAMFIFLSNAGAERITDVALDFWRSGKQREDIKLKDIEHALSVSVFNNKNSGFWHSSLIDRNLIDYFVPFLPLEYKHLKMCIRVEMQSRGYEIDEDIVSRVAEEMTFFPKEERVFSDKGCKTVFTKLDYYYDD
Sequence of Luciferin 4-monooxygenase (Photinus pyralis) (P08659 whole entry, looked up): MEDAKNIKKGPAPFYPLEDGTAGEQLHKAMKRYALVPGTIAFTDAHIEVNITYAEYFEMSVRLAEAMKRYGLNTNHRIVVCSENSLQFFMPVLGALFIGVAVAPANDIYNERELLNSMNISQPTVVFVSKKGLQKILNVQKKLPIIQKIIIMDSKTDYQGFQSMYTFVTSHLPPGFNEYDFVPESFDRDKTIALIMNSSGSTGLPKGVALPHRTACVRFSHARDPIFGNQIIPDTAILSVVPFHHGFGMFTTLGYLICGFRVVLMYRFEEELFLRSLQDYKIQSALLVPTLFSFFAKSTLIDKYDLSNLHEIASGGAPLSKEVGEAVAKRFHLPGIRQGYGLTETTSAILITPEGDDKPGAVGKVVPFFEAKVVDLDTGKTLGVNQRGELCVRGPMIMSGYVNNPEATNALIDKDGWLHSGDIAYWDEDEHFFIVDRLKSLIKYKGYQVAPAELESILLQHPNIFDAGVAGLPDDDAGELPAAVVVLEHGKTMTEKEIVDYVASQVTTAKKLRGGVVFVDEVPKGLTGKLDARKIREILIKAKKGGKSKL
Sequence of Fibroblast growth factor 2 (Homo sapiens) (P09038 whole entry, looked up): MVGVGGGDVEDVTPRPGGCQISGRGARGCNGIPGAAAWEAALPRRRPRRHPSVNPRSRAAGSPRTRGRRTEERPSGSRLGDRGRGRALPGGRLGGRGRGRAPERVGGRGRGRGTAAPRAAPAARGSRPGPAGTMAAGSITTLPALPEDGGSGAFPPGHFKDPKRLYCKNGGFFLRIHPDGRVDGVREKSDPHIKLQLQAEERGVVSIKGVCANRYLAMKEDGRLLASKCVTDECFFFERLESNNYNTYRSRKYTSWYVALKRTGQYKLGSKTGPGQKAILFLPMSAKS

On to `Cc1ccc(S[C@]2(C(=O)NCCCN(C)C)CC(=O)N(Cc3ccccc3)[C@@H]2c2ccc(CO)cc2)cc1`, for which the composite z-score in test [1] was -0.786; in [2], -0.335; in test [3], -0.371; in test [4] it was -0.865; in test [5] it was 0.0417; in test [6] it was -0.734. The composite z-score in the test on Lefty1 is -1.53; in [8], -0.0701; in test [10], -0.2; in test [15] it was -0.689; in [16] it was -0.0494; in the test with Torsin-1A (Homo sapiens) [17], -0.883. The composite z-score with Torsin-1A (Homo sapiens) [18] was -0.623; in test [19], -1.02. Moreover, the z-score in test [7] was 0.803; in [9], -1.1 (inactive); in test [11] it was -0.533 (inactive); in test [12] it was 0.294 (inactive); in [13], -0.232 (inactive); in [14], 0.529 (inactive).

Consider `CCN(CC)c1ccc(N2CC=CC34O[C@@H]5C=CCCOC(=O)C5[C@H]3C(=O)N(CCCO)[C@@H]4C2=O)cc1` (stereo not given in full), for which the composite z-score in test [1] was -1.26; in test [2], -1.14; in [3], 0.585; in test [4], -1.33; in [5], -0.0464; in test [6] it was -0.175. The composite z-score with Lefty1 is 0.108; in [8], -1.19; in test [10], -0.0601; in test [15], -0.619; in [16] it was 0.0051; in the test with Torsin-1A (Homo sapiens) [17], -0.143. Besides, the composite z-score with Torsin-1A (Homo sapiens) [18] was -0.419; in test [19], 0.327. For the same compound, the z-score in test [7] is 0.185; in test [9], -0.546 (inactive); in [11], -2.8 (inactive); in test [12], -0.657 (inactive); in [13], 0.0605 (inactive); in test [14], -1.14 (inactive).

For `C=CCN1Cc2ccccc2C[C@@]2(COC(c3ccc(OCCCO)cc3)=N2)C1=O`, the composite z-score in test [1] stood at 0.131; in [2], 1.2; in test [3], 0.92; in test [4], 0.526; in test [5] it was 1.15; in [6], 0.788. Also, the composite z-score in the test on Lefty1 came out at 0.374; in [8] it was 0.41; in test [10] it was 0.253; in test [15], 0.112; in [16] it was 0.185; with Torsin-1A (Homo sapiens) [17], 0.729. The values for the composite z-score (in the test with Torsin-1A (Homo sapiens) [18]; in [19]) were 0.827 and 0.521, respectively. The z-score was 1.67 in test [7]; -1.62 (inactive) in test [9]; -2.99 (inactive) in test [11]; -0.547 (inactive) in test [12]; 3.21 (inactive) in test [13]; -1.41 (inactive) in test [14].

Turning to `C=CCN1C(=O)[C@]2(Cc3ccccc31)N=C(c1ccc(OCCCO)cc1)O[C@@H]2c1ccccc1`, the composite z-score in [1] came to 0.599; in test [2], 1.22; in test [3], 0.436; in test [4], 0.585; in test [5], 1.36; in [6], 1.65. In addition, the composite z-score in the test with Lefty1 is 0.366; in test [8], 0.322; in test [10] it was 1.2; in [15], 0.586; in test [16], -0.0645; with Torsin-1A (Homo sapiens) [17], 0.154. Also, the composite z-score worked out at 0.512 with Torsin-1A (Homo sapiens) [18] and 0.308 in test [19]. In addition, the z-score is 0.188 in [7]; -1.39 (inactive) in [9]; -3.54 (inactive) in [11]; -0.324 (inactive) in test [12]; -0.146 (inactive) in [13]; -0.436 (inactive) in test [14].
